Measurements taken from ChEMBL document CHEMBL3988442, “University of Dundee, Small-Polar-MMV Screening Library” (2021).

Each compound was assayed against AMP-activated protein kinase, AMPK (Homo sapiens) (UniProt P54646+O43741+P54619+Q9UGJ0+Q9Y478+Q13131+Q9UGI9) (assay: AMP-dependent Kinase enzyme assay. An in vitro enzyme assay that detects ADP turnover that is directly proportional to AMPK activity. This uses naive AMPK that is activated during the assay with MK-8722). Conditions: 30 µM.
Format: functional
Set-up: scale not given: direction of the effect not stated beside the values

Compound | Percent Effect
O=C(c1cnn2ccccc12)N1CCCC(OCc2ccccn2)C1 (stereo not given) | 14.8%
CCc1nc2n(n1)CC(NCC1=Cc3ccc(OC)cc3OC1)CC2 (stereo not given) | 8.35%
COCCNc1ccc(CC2CCCN(C3CCCC3)C2)nn1 (stereo not given) | 4.32%
O=C(CC1CCc2ccccc21)NC1(C(=O)O)CCCC1 (stereo not given) | -6.64%
c1cc(N2CCC(CN3CCOCC3)CC2)c2sccc2n1 | 2.28%
Cn1cc(CN2CCOC(Cc3cccc(F)c3)C2)cn1 (stereo not given) | 4.61%
Cc1ccccc1C(=O)NCC(=O)NCc1ccccn1 | 17.3%
c1ccc(Cc2noc(-c3ccc(NCC4COCCO4)nc3)n2)cc1 (stereo not given) | 8.79%
COc1cccc(-c2n[nH]cc2-c2nc(CC3CCN(C)CC3)no2)c1 | -6.69%
CNC(=O)CN(C)C(=O)c1ccc(-c2nc(C)cs2)cc1 | -2.2%
O=C(CC1COCCN1)N1CCC2(CCc3ccccc32)CC1 (stereo not given) | -0.69%
CN(Cc1cc(Br)cn1C)C(=O)Cc1cccnc1 | -10.2%
Cc1cc(CNCC2(O)CCOCC2)ccc1Br | -7.22%
CCc1ccccc1Nc1noc2c1CN(C(=O)c1ccn(C)n1)CC2 | -1.29%
CCCS(=O)(=O)N1CCCN(CCCOC)CC1 | 11.7%
Cc1ccnc(C2(C)CCCN2S(=O)(=O)c2ccccc2)n1 (stereo not given) | -5.61%
COc1ccc(Cn2c(Cc3c(C)n[nH]c3C)n[nH]c2=O)cc1 | -5.3%
CC(NC(=O)N1CCCCCC1)c1ccc(S(N)(=O)=O)cc1 (stereo not given) | 5.75%
CNC(=O)COC(=O)c1cccc(-n2ccc(C(F)(F)F)n2)c1 | 5.41%
CC(C)Cc1cc(CNC(=O)c2cccc3c2OCC3)no1 | 3.36%

Compound | Percent Effect
CCS(=O)(=O)NCc1nc(C)cc(N2CCCCC2)n1 | 0.829%
CCCc1nc(C(=O)NC(COC)c2ccnn2C)cs1 (stereo not given) | -0.17%
CCCn1cc(CN2CCOCC2c2[nH]ncc2C)cn1 (stereo not given) | 14.3%
Cc1nonc1CN1CC[C@@](O)(C2CCOCC2)[C@H](C)C1 | -6.73%
O=C(Cn1ccnc1)N1CC[C@H](Oc2cccc(F)c2)[C@@H](O)CC1 | 8.87%
Cc1oc(-c2ccco2)nc1CN1CCc2cnc(C(C)C)nc2C1 | -25.9%
Cn1ccnc1-c1cn(CCCc2csc(N)n2)nn1 | -21%
Cc1nc2n(n1)CC(NCc1ccc(Cl)c3cccnc13)CC2 (stereo not given) | 9%
OCCC1(NCc2ccc(-n3cccn3)cc2)CCOCC1 | -4.22%
CC(C)CN1CCC(NC(=O)N(C)Cc2csc3ccccc23)CC1 | 0.225%
CN1CCC(N(CCc2ccccc2)C(=O)COCC2CCCO2)CC1 (stereo not given) | -4.31%
COc1ccc(Cl)cc1CN(CC(N)=O)C(C)C | -4.14%
OCCN1CCN(Cc2coc(-c3ccccc3Cl)n2)CC1 | -12.1%
CCOCCC(=O)Nc1cccc(Cl)c1COC | -0.185%
OC1CCN(C2CCN(c3ccc(Cn4ccnc4)cn3)CC2)CC1 | -3.24%
CCC(=O)Nc1ccc(F)cc1OC | -10.1%
COCCC(=O)N(CCC#N)c1ccc(C)c(C)c1 | -6.74%
Cc1ncc(C(=O)N2CCOC(C(=O)N3CCCCC3)C2)c(C)n1 (stereo not given) | -4.59%
COCc1cc(N(C)Cc2cc(C(C)(C)C)n[nH]2)ncn1 | -7.3%
COCCN(C)C(=O)NCCc1coc(-c2ccc(C)cc2)n1 | -3.83%
